# High-throughput results as filed in PubChem BioAssay.
# NS1 function inh: influenza NS1 inhibition. 270,000 compounds, 0.4% hits. Potency, µM (series often up to 46.1 µM), inactives show at the top dose activity, positive = more growth; calls by dose curve; further: actives are rising curves; nearly all actives have a fitted effect of over 50% in size
#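 Compounds were scored for reversing the slow growth caused by influenza A NS1 in S. cerevisiae, measured by optical density at 600 nm. Assay medium contained 2% galactose at pH 6.0; NS1-free yeast of the same strain were the positive control.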
# AMA1 RON2 block: inhibitors of Plasmodium falciparum AMA1-RON2 interaction; 360,000 compounds, 0.2% hits; Potency, µM (doses to about 58.2 µM), for the others: at the highest dose activity change, negative = inhibition, usual class: inhibitors; AlphaScreen AMA1-biotinylated RON2 peptide binding;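 further: 0% = vehicle wells and -100% = peptide control; nearly all actives have a fitted effect of over 45% in size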
#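 AMA1 (3D7) with his tag at 25 nM final met compounds first, then biotinylated RON2 peptide at 25 nM; detection used donor plus acceptor beads, 10 µg/mL apiece, read by AlphaScreen after 30 min at room temperature.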
# SARS PLP yeast: blocks SARS-CoV papain-like protease in a yeast assay | S. cerevisiae expressing SARS-CoV PLpro, growth rescue | Potency, µM (series often up to 32.9 µM), without a hit: at the highest dose activity, positive = growth rescue, most hits filed as activators | 330,000 compounds, 0.19% hits; calls by dose curve; further: 0% is about no effect; nearly all actives have a fitted effect of over 55% in size
# Pf growth 48h: inhibits P. falciparum growth in the first generation, 48 h; P. falciparum luciferase growth in erythrocytes, 48 h; Potency, µM (titrated, usually from 28.7 µM), inactives show at the highest dose activity change, negative = inhibition, hits mostly inhibitors; 310,000 compounds, 5.9% hits; further: on the % scale 0 is the no-effect control and ±100 the full control effect
#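 A one-generation exposure of luciferase-tagged malaria parasites in RPMI 1640/Albumax erythrocyte culture, 37 C and 5% CO2. Inhibition is inferred from decreased luminescence after adding detection reagent.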
# HCV inh: inhibitors of hepatitis C virus infection; Potency, µM (titrated, usually from 41.8 µM), inactives show at the highest dose activity change, negative = inhibition, most hits filed as inhibitors; Huh7.5.1 HCVcc-Cre infection, luciferase reporter, 44 h; 340,000 compounds, 3.4% hits; AID 651820; further: on the % scale 0 is the no-effect control and ±100 the full control effect
#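 Seed cells (1,000/well) for 4 h; treat with compound and infect with HCVcc-Cre, moi about 0.5. Incubate 44 h, then detect luciferase activity.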
# Pf growth 96h: inhibits malaria parasite growth, 96 h | P. falciparum luciferase reporter growth, 96 h | Potency, µM (doses to about 28.7 µM), inactives show at the highest dose activity change, negative = inhibition, usual class: inhibitors | 320,000 compounds, 6.9% hits | AID 504834; further: on the % scale 0 is the no-effect control and ±100 the full control effect
#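 Compounds incubated with erythrocytes infected by luciferase-expressing P. falciparum (2% hematocrit, 0.05% parasitemia final) for 96 hours, 37 C in 5% CO2. Growth inhibition scored as decreased luciferase luminescence.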
# * = called active by the depositor; ? = inconclusive; · = no result shown; [ ] = dose if it differs, or a comment. This is a sample that favours compounds with a hit; in the whole collection about 12% have one here. Unless noted, the call rests on the fitted dose curve; in most records, active means well fitted curve in the direction sought with a large enough effect; inconclusive means small, poorly fitted or top-dose-only effect, or another doubt; inactive means no such curve, though single readings can be large; an effect the other way counts as inactive or inconclusive. Potency means the concentration at half of the fitted maximal effect.
SMILES,NS1 function inh,AMA1 RON2 block,SARS PLP yeast,Pf growth 48h,HCV inh,Pf growth 96h
CC(=O)Nc1ccc(S(=O)(=O)N(C)c2ccc(OCCOc3ccccc3F)cc2)cc1,·,3%,5%,·,10µM*,·
O=C(CSc1ccc([N+](=O)[O-])cn1)Nc1nccs1,4%,-2%,?,?,9%,?
CCOc1ccc(CCNC(=O)C(CCC(N)=O)NC(=O)OCc2ccccc2)cc1OCC (centres undefined),0%,2%,0%,?,-12%,-27%
COc1ccc(NC(=O)C/C(C)=N/NC(=O)c2ccccn2)c(OC)c1,-16%,72%,6%,10%,-5%,13µM*
Cc1nc(-c2ccc(C(=O)Nc3cccc(F)c3)cc2)cs1,5%,12%,-7%,176%,3.5µM*,-6%
C[C@@H]1C(SC2Cn3cnc[n+]3C2)=C(C(=O)[O-])N2C(=O)[C@H]([C@@H](C)O)[C@@H]12 (some centres undefined),·,·,·,-12%,·,4%
O=C(NC1CCCCC1)C(c1ccc2ncccc2c1)N(Cc1ccccc1)C(=O)c1cccs1 (centres undefined),16%,-1%,-7%,10µM*,?,?
O=c1cc(-c2ccc(Br)cc2)[nH][nH]1,17%,26%,3%,-14%,11%,20%
COc1ccc(NC(=O)COc2ccccc2C(N)=O)cc1S(=O)(=O)N1CCCCC1,·,-6%,·,·,·,·
Cc1ccc(C(C(=O)NC2CCCCC2)N(C(=O)c2csnn2)C2CC2)cc1 (centres undefined),0%,-6%,1%,-4%,2%,-12%
CCc1ccc(-c2cc(C)no2)cc1S(=O)(=O)Nc1cc(C)ccn1,3%,8%,-5%,9%,-15%,?
C/C(=N\NC(N)=S)c1ccc[nH]1,2%,·,·,·,·,·
O=C1CC(NS(=O)(=O)c2cccnc2)CN1c1ccc(Cl)cc1 (centres undefined),·,12%,0%,-5%,7%,-6%
Cc1nc(C)c(-c2ccc(SCc3ccccc3F)nn2)s1,7%,-6%,-15%,55%,-24%,27%
O=[N+]([O-])c1ccc(Sc2ncccn2)c([N+](=O)[O-])c1,-1%,-30%,-5%,13µM*,?,3.3µM*
COc1cccc(CC2(CO)CCCN(Cc3ccccc3Cl)C2)c1 (centres undefined),5%,0%,-1%,21%,?,10µM*
COc1ccc(/C=C/C(=O)NC(CCSC)C(=O)O)cc1 (centres undefined),·,43%,-1%,19%,7%,?
Cc1nnc(SCC(=O)OC2CC(C)CCC2C(C)C)[nH]c1=O (centres undefined),8%,-12%,1%,·,17%,·
CCC(=O)N(CCC1(c2ccccc2OC)CCOC(C(C)C)C1)Cc1ccco1 (centres undefined),-2%,-20%,0%,10µM*,-20%,10µM*
COc1cccc(CNC(=O)[C@@H]2CCCN2C(=O)[C@@H]2CCCN2)c1,·,7%,·,·,·,·
O=C(Nc1cccc(OC(F)(F)F)c1)c1ccc(-c2cccnc2)c2ccoc12,·,45%,·,·,·,·
Cc1ccc(O)c(CNc2nc3ccccc3n2C(C)C)c1,3%,-4%,8%,8.3µM*,?,15%
Cc1ccc(C)c(Cn2nnc3c(=O)[nH]c(C4CCN(S(=O)(=O)c5ccc(S(=O)(=O)N(C)C)cc5)CC4)nc32)c1,6%,-4%,1%,?,-17%,-7%
Cc1cc(/C=N/Nc2nc(N3CCOCC3)nc(N3CCOCC3)n2)c(C)n1-c1ccccc1,·,24%,-2%,9.3µM*,?,62%
COCCCNC(=O)C1CCC(=O)N1Cc1ccccc1Cl (centres undefined),3%,4%,1%,24%,1%,12µM*
CN(C)c1ccc(C(=O)N2CCN(c3cc(C(F)(F)F)nc4ccccc34)CC2)cc1,3%,?,-5%,?,?,13µM*
Cc1cccc(C(=O)Nc2ccc(C(=O)c3ccccc3)cc2)c1,·,-16%,·,·,?,·
CCC(C(=O)NCc1ccncc1)c1ccccc1 (centres undefined),1%,-4%,0%,21%,12%,10µM*
C#CCOCCOCCOCCNc1nc(N2CCOCC2)nc(N2CCN(C(=O)CCCCCCCCCCNC(=O)[C@H](CO)n3cc(CCCCCN)nn3)CC2)n1,·,-2%,-26%,0.33µM*,1%,0.83µM*
